# Values without a mark were called inactive.
# System: Vero E6 infected with SARS-CoV-2
# Experiment: inhibition of SARS-CoV-2 cytopathic effect; higher = more antiviral protection, active = above 15
# Conditions: 48 h
Structure (SMILES),inhibition of SARS-CoV-2 cytopathic effect (1 nM) [%],inhibition of SARS-CoV-2 cytopathic effect (8.33 nM) [%],inhibition of SARS-CoV-2 cytopathic effect (100 nM) [%],inhibition of SARS-CoV-2 cytopathic effect (833.33 nM) [%],inhibition of SARS-CoV-2 cytopathic effect (10000 nM)
CC(=O)OCC(=O)[C@@]1(O)CC[C@H]2[C@@H]3CCC4=CC(=O)C=C[C@]4(C)[C@@]3(Cl)[C@@H](Cl)C[C@@]21C [dichlorisone-acetate],-1.93,-2.25,-3.39,-2.97,-2.91%
CC(C)N[C@H]1CCn2c(=O)[nH]c3cccc(c32)[C@@H]1O [zilpaterol],0.575,-0.6,-1.14,-1.59,-2.51%
O=C([O-])c1ccccn1.O=C([O-])c1ccccn1.O=C([O-])c1ccccn1.[Cr+3] [chromium-picolinate],0.6,3.76,1.3,-3.86,0.6%
CCCCN(CCCC)CCCOC(=O)c1ccc(N)cc1 [butacaine],1.8,5.07,2.1,-1.71,-2.04%
COC(=O)C1=C(C)NC(C)=C(C(=O)OCCSc2ccccc2)[C@@H]1C,-2.31,-3.84,-2.77,-0.76,3.1%
CCn1c(=O)c2c(nc(/C=C/c3ccc(OC)c(OC)c3)n2C)n(CC)c1=O [istradefylline],1.05,-1.49,-0.91,-0.33,2.33%
C[C@H](CCC(=O)O)[C@H]1CC[C@H]2[C@@H]3[C@@H](O)C[C@@H]4C[C@H](O)CC[C@]4(C)[C@H]3CC[C@]12C [ursodiol],0.455,1.77,3.56,1.38,0.145%
O=P(O)(O)C(O)(Cc1cccnc1)P(=O)(O)O [risedronate],-0.54,-1.25,-0.67,3.13,1.96%
CN(Cc1ccc(C(C)(C)C)cc1)Cc1cccc2ccccc12 [butenafine],0.43,3.81,0.84,2.62,4.56%
COCC1=C(C(=O)O)N2C(=O)[C@@H](NC(=O)/C(=N\OC)c3csc(N)n3)[C@H]2SC1 [cefpodoxime],-1.12,-1.09,-1.76,-0.98,-1.12%
CC(C)(C)NC(=O)[C@@H]1CN(Cc2cccnc2)CCN1C[C@@H](O)C[C@@H](Cc1ccccc1)C(=O)N[C@H]1c2ccccc2C[C@H]1O [indinavir],-3.73,-5.87,-9.09,-8.27,-10.5%
O=C(Nc1ccc(Cl)cc1)Nc1ccc(Cl)c(Cl)c1 [triclocarban],-2.22,-0.87,0.35,-1.44,-0.6%
CCCCOc1ccc(OCCCN2CCOCC2)cc1 [pramoxine],-3.87,-1.02,-1.18,-1.83,0.79%
CC1(C)S[C@@H]2[C@H](NC(=O)COc3ccccc3)C(=O)N2[C@H]1C(=O)O [penicillin-v-potassium],-0.76,1.87,-1.93,1.76,0.08%
C[C@]12CC[C@H]3[C@@H](CC[C@]4(O)C[C@@H](O)CC[C@]34C=O)[C@@]1(O)CC[C@@H]2C1=CC(=O)OC1 [K-strophanthidin],0.01,0.18,-5.59,-12.1,-16.9%
Oc1ccc(-c2c(-c3ccccc3)nn3c(C(F)(F)F)cc(C(F)(F)F)nc23)cc1,0.08,0.21,-0.05,-1.7,11.9%
CCCCCCCCCC(=O)OC1(c2ccc(Cl)cc2)CCN(CCCC(=O)c2ccc(F)cc2)CC1 [haloperidol-decanoate],0.13,0.37,-2.1,-0.9,-1.91%
CC1(C)CCC2=C(O1)c1ccccc1C(=O)C2=O [beta-lapachone],-0.31,0.37,-2.74,-1.46,10.9%
C[C@@H]1Cc2c([nH]c3ccccc23)[C@@H](c2c(F)cc(/C=C/C(=O)O)cc2F)N1CC(C)(C)F,0.69,1.08,-2.47,-1.93,-3.78%

Structure (SMILES),inhibition of SARS-CoV-2 cytopathic effect (1 nM) [%],inhibition of SARS-CoV-2 cytopathic effect (8.33 nM) [%],inhibition of SARS-CoV-2 cytopathic effect (100 nM) [%],inhibition of SARS-CoV-2 cytopathic effect (833.33 nM) [%],inhibition of SARS-CoV-2 cytopathic effect (10000 nM)
CC(=O)Nc1ncc([N+](=O)[O-])s1 [nithiamide],-2.44,-2.01,-13.5,-2.95,-1.53%
CCOC(=O)C1=C(C)NC(c2ccccc2)=C(C(=O)OCc2ccc([N+](=O)[O-])cc2)[C@@H]1C#Cc1ccccc1,2.05,-1.34,0.42,1.51,3.9%
C=C[C@@]1(C)CC(=O)[C@]2(O)[C@@]3(C)[C@@H](O)CCC(C)(C)[C@@H]3[C@H](OC(=O)CCN(C)C)[C@H](OC(C)=O)[C@@]2(C)O1 [colforsin-daproate],0.4,-2.13,-3.35,3.07,29.6% (active)
N=C(N)SCCc1ccc(OCc2ccc([N+](=O)[O-])cc2)cc1,1.92,-1.12,-0.47,-2.92,-4.41%
O=c1cc(-c2ccc(O)cc2)oc2cc(O)cc(O)c12 [apigenin],-2.83,-3.34,-1.73,0.85,6.4%
OCc1cccnc1 [nicotinyl-alcohol-tartrate],-0.34,-0.51,-0.17,0.73,-0.73%
CCOC(=O)Nc1ccc(NCc2ccc(F)cc2)cc1N [Retigabine],-1.92,1.16,-1.6,-2.18,1.01%
NC[C@@H](O)CC(=O)O [aminohydroxybutyric-acid],-3.49,-1.06,-2.52,-2.28,-0.71%
Cc1cc2c(F)c(Oc3ncnn4cc(OC[C@@H](C)OC(=O)[C@H](C)N)c(C)c34)ccc2[nH]1 [brivanib-alaninate],-0.11,4.65,1.96,-0.19,-7.17%
N=C(N)NC(=O)c1cnn(-c2cccc3ncccc23)c1C1CC1 [zoniporide],-0.05,3.39,1.14,3.55,-1.51%
CCC(C)(CN(C)C)OC(=O)c1ccccc1 (stereo not given) [amyleine],-1.14,0.02,-0.24,-8.42,-0.23%
CS(=O)(=O)Oc1ccc2c(NC(N)=O)c(C(=O)c3ccc(Cl)cc3Cl)oc2c1 [lirimilast],-4.96,-9.08,-8.83,-12.5,-5.64%
Cc1c(NC(=O)c2cc3c(s2)CCCC3)cccc1-c1cn(C)c(=O)c(Nc2ccc(C3C(=O)N(C)CCN3C)cc2)n1 (stereo in doubt),2.73,-3.85,3.38,3.72,7.34%
CC(C)(CO)c1cc2cc(NC(=O)C3(c4ccc5c(c4)OC(F)(F)O5)CC3)c(F)cc2n1C[C@@H](O)CO [tezacaftor],0.35,0.97,-1.35,1.62,0.29%
c1ccc(CCCN2CCN(CCOC(c3ccccc3)c3ccccc3)CC2)cc1,0.71,0.97,-0.18,0.61,-1.85%
CN(C(=O)CCCOc1ccc2[nH]c(=O)ccc2c1)C1CCCCC1 [cilostamide],0.62,1.01,-0.1,0.52,-0.25%
c1ccc2sc(N3CCN(Cc4ccc5c(c4)OCO5)CC3)nc2c1 [2-[1-(4-piperonyl)piperazinyl]benzothiazole],-3.54,-1.04,-3.92,-3.68,-2.73%
N=C(N)c1ccc(/N=N/Nc2ccc(C(=N)N)cc2)cc1 [diminazene-aceturate],0.66,-1.51,-3.27,-14,2.42%

# Source: the supplement of paper PMC13380429
